# According to PubChem BioAssay (NCATS):
# Results filed as inconclusive are left out. Calls of active or inactive are those of the source. The call rests on the fitted dose curve; in most records, active means well fitted curve in the direction sought with a large enough effect; inconclusive means small, poorly fitted or top-dose-only effect, or another doubt; inactive means no such curve, though single readings can be large; an effect the other way counts as inactive or inconclusive.
# Assay: BET inhibitor-based combinations targeting novel dependencies in MECOM-rearranged (r) AML: SET-2 cell line (AID 2202231); further: nearly all actives have a fitted effect of over 35% in size;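 on viability: plate controls were DMSO treated cells for no effect and wells without cells for full effect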
# Conditions: SET-2 AML cells viability, CellTiter-Glo luminescence, 48 h; viability: stronger effect = lower value, concentration not given here
# How it was run: (§1)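 Viability of cells (500 per well) is scored by luminescent CellTiter-Glo at 48 hr post-dosing. Eleven-point titrations are normalized to DMSO and empty controls and reduced to AUC values.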
# Potency means the concentration at half of the fitted maximal effect.
Structure (SMILES),Potency,viability
NC(=O)[C@H]1CCS[C@@H]2C[C@]3(CCCN3C(=O)Cc3ccc(NC(=O)COc4ccc(Cl)cc4Cl)cc3)C(=O)N12,14.8 µM (active),–
NCc1ccc(OCCCc2sc(-c3ccc4c(c3)/C(=N/Nc3nc5ccccc5s3)CCC4)nc2C(=O)O)cc1,0.332 µM (active),–
O=C(O)c1cccc(-c2noc(-c3ccccc3F)n2)c1,20.9 µM (active),–
O=C(CCN1CCN(C(=O)OCc2cc(Cl)cc(Cl)c2)CC1)c1ccc2[nH]c(=O)oc2c1,–,95.2% (inactive)
OC[C@H]1O[C@@H](n2cnc3c2NC=NC[C@H]3O)C[C@@H]1O,–,108% (inactive)
O=C(CCl)Nc1cccc(NC2=NS(=O)(=O)c3ccccc32)c1,26.3 µM (active),–

# Assay: BET inhibitor-based combinations targeting novel dependencies in MECOM-rearranged (r) AML: OCI-AML3 cell line (AID 2202232); further: nearly all actives have a fitted effect of over 35% in size;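 on viability (% of control): plate controls were DMSO vehicle wells for no effect and wells without cells for full effect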
# Conditions: CellTiter-Glo luminescence, 48 h; Potency: OCI-AML3 viability; series mostly up to 46 µM; viability (% of control): at the top concentration
# How it was run: as §1
Structure (SMILES),Potency,viability (% of control)
NC(=O)[C@H]1CCS[C@@H]2C[C@]3(CCCN3C(=O)Cc3ccc(NC(=O)COc4ccc(Cl)cc4Cl)cc3)C(=O)N12,9.34 µM (active),–
NCc1ccc(OCCCc2sc(-c3ccc4c(c3)/C(=N/Nc3nc5ccccc5s3)CCC4)nc2C(=O)O)cc1,–,62.9% (inactive)
O=C(CCN1CCN(C(=O)OCc2cc(Cl)cc(Cl)c2)CC1)c1ccc2[nH]c(=O)oc2c1,18.6 µM (active),–
OC[C@H]1O[C@@H](n2cnc3c2NC=NC[C@H]3O)C[C@@H]1O,–,113% (inactive)
O=C(CCl)Nc1cccc(NC2=NS(=O)(=O)c3ccccc32)c1,10.5 µM (active),–
O=c1cc(CN2CCOCC2)occ1OCCCCCSc1ccnc2cc(C(F)(F)F)ccc12,–,56.4% (inactive)

# Assay: BET inhibitor-based combinations targeting novel dependencies in MECOM-rearranged (r) AML: MV-4-11 cell line (AID 2202233); further: nearly all actives have a fitted effect of over 45% in size;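 on viability, % of control: plate controls were DMSO for no effect and blank wells for full effect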
# Conditions: MV-4-11 AML viability, CellTiter-Glo luminescence, 48 h; series mostly up to 46 µM; viability, % of control: at the top concentration
# How it was run: (§2)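 Using pin-tool transfer, drugs were added in 11 doses to cells (500/well), incubated 48 hr, and assessed with CellTiter-Glo. Z-AUC is a mean-centring transformation applied separately to each screened line.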
Structure (SMILES),Potency,"viability, % of control"
NC(=O)[C@H]1CCS[C@@H]2C[C@]3(CCCN3C(=O)Cc3ccc(NC(=O)COc4ccc(Cl)cc4Cl)cc3)C(=O)N12,7.42 µM (active),–
O=C(CCN1CCN(C(=O)OCc2cc(Cl)cc(Cl)c2)CC1)c1ccc2[nH]c(=O)oc2c1,26.3 µM (active),–
OC[C@H]1O[C@@H](n2cnc3c2NC=NC[C@H]3O)C[C@@H]1O,–,113% (inactive)
O=C(CCl)Nc1cccc(NC2=NS(=O)(=O)c3ccccc32)c1,16.6 µM (active),–

# Assay: BET inhibitor-based combinations targeting novel dependencies in MECOM-rearranged (r) AML: HNT-34 cell line (AID 2202234); further: nearly all actives have a fitted effect of over 35% in size;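 on viability (% of control): plate controls were vehicle wells for no effect and cell-free wells for full effect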
# Conditions: HNT-34 AML viability, CellTiter-Glo luminescence, 48 h; series mostly up to 46 µM; viability (% of control): at the top concentration
# How it was run: as §2
Structure (SMILES),Potency,viability (% of control)
NCc1ccc(OCCCc2sc(-c3ccc4c(c3)/C(=N/Nc3nc5ccccc5s3)CCC4)nc2C(=O)O)cc1,0.166 µM (active),–
OC[C@H]1O[C@@H](n2cnc3c2NC=NC[C@H]3O)C[C@@H]1O,–,106% (inactive)
O=C(CCl)Nc1cccc(NC2=NS(=O)(=O)c3ccccc32)c1,5.25 µM (active),–

# Assay: BET inhibitor-based combinations targeting novel dependencies in MECOM-rearranged (r) AML: UCSD-AML1 cell line (AID 2202235); further: nearly all actives have a fitted effect of over 40% in size;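 on viability (% of control): plate controls were DMSO vehicle wells for no effect and blank wells for full effect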
# Conditions: UCSD-AML1 AML cells viability, CellTiter-Glo, 48 h; series mostly up to 46 µM; viability (% of control): at the top concentration
# How it was run: as §2
Structure (SMILES),Potency,viability (% of control)
NC(=O)[C@H]1CCS[C@@H]2C[C@]3(CCCN3C(=O)Cc3ccc(NC(=O)COc4ccc(Cl)cc4Cl)cc3)C(=O)N12,7.42 µM (active),–
NCc1ccc(OCCCc2sc(-c3ccc4c(c3)/C(=N/Nc3nc5ccccc5s3)CCC4)nc2C(=O)O)cc1,0.209 µM (active),–
O=C(O)c1cccc(-c2noc(-c3ccccc3F)n2)c1,18.6 µM (active),–
CC(O)(C#Cc1ccc2c(c1)N(c1nc(N)ncc1Cl)CC2)c1nccs1 (stereo not drawn),–,111% (inactive)
OC[C@H]1O[C@@H](n2cnc3c2NC=NC[C@H]3O)C[C@@H]1O,–,109% (inactive)
O=c1cc(CN2CCOCC2)occ1OCCCCCSc1ccnc2cc(C(F)(F)F)ccc12,–,103% (inactive)

# Assay: BET inhibitor-based combinations targeting novel dependencies in MECOM-rearranged (r) AML: AML-191 cell line (AID 2202236; further: nearly all actives have a fitted effect of over 35% in size;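 on viability (% of control): plate controls were vehicle wells for no effect and wells without cells for full effect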)
# Conditions: AML-191 viability, CellTiter-Glo luminescence, 48 h; series mostly up to 46 µM; viability (% of control): at the top concentration
# How it was run: as §1
Structure (SMILES),Potency,viability (% of control)
NC(=O)[C@H]1CCS[C@@H]2C[C@]3(CCCN3C(=O)Cc3ccc(NC(=O)COc4ccc(Cl)cc4Cl)cc3)C(=O)N12,5.25 µM (active),–
O=C(O)c1cccc(-c2noc(-c3ccccc3F)n2)c1,20.9 µM (active),–
OC[C@H]1O[C@@H](n2cnc3c2NC=NC[C@H]3O)C[C@@H]1O,–,95.1% (inactive)
O=C(CCl)Nc1cccc(NC2=NS(=O)(=O)c3ccccc32)c1,8.33 µM (active),–

# Assay: BET inhibitor-based combinations targeting novel dependencies in MECOM-rearranged (r) AML: AML-194 cell line (AID 2202237; further: nearly all actives have a fitted effect of over 40% in size;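 on viability (% of control): plate controls were vehicle wells for no effect and wells without cells for full effect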)
# Conditions: AML-194 (MECOM-r AML) viability, CellTiter-Glo, 48 h; series mostly up to 46 µM; viability (% of control): at the top concentration
# How it was run: as §1
Structure (SMILES),Potency,viability (% of control)
NC(=O)[C@H]1CCS[C@@H]2C[C@]3(CCCN3C(=O)Cc3ccc(NC(=O)COc4ccc(Cl)cc4Cl)cc3)C(=O)N12,6.61 µM (active),–
NCc1ccc(OCCCc2sc(-c3ccc4c(c3)/C(=N/Nc3nc5ccccc5s3)CCC4)nc2C(=O)O)cc1,–,91.6% (inactive)
OC[C@H]1O[C@@H](n2cnc3c2NC=NC[C@H]3O)C[C@@H]1O,–,105% (inactive)
O=C(CCl)Nc1cccc(NC2=NS(=O)(=O)c3ccccc32)c1,13.2 µM (active),–
